# HCMV antiviral = inhibitors of human cytomegalovirus | HFF cells, HCMV-luciferase reporter, 72 h; stronger effect = lower value | activity change, negative = inhibition, % at 57.5 µM | hit rate 4.5% among 410,000 | AID 1259415; in the data active = activity change below about -60%; inconclusive = no clear call, values can overlap the other calls; inactive = above about -39%
#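 Steps: HFFs plated, 16 h 37C; compounds added; HCMV-luciferase added to MOI 1 PFU/cell; 72 h 37C; OneGlo reagent, 5 min room temperature; luminescence read, normalized to controls.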
# LASV entry inh = Lassa virus entry inhibition; Lassa virus pseudotype entry inhibition, cell reporter; Potency, µM (series often up to 37.9 µM), inactives show top-dose activity change, negative = inhibition, usual class: inhibitors; hit rate 1.2% among 300,000; calls by dose curve; tested in HEK293 cells; also: potency is read from the fitted curve at half-maximal effect; nearly all actives have a fitted effect of over 50% in size
# FMDV antiviral = foot and mouth disease virus antiviral activity | FMDV antiviral cell-based qHTS | Potency, µM (series often up to 57.9 µM), without a hit: top-dose activity change, negative = inhibition, actives largely listed as inhibitors | hit rate 1.2% among 410,000; calls by dose curve; tested in HEK293T cells; also: read-out not given here; potency is read from the fitted curve at half-maximal effect; nearly all actives have a fitted effect of over 45% in size
# Marburg entry inh = inhibitors of Marburg virus binding or cell entry | Marburg virus pseudotyped entry inhibition, cell reporter | Potency, µM (titrated, usually from 37.8 µM), inactives show at the highest dose activity change, negative = inhibition, hits mostly inhibitors | hit rate 1.8% among 300,000 | AID 540276; calls by dose curve; tested in HEK293 cells; also: potency is read from the fitted curve at half-maximal effect
# Vaccinia mCherry = inhibitors of vaccinia virus infection (mCherry reporter signal); Potency, µM (highest dose often 36.5 µM), without a hit: top-dose activity change, negative = inhibition, usual class: inhibitors; Vaccinia virus mCherry reporter infection, fluorescence; AID 720579; hit rate 0.63% among 310,000; calls by dose curve; tested in A549 cells; also: potency is read from the fitted curve at half-maximal effect; nearly all actives have a fitted effect of over 35% in size
# VACV Venus inh = vaccinia inhibition (Venus reporter); Potency, µM (doses to about 36.5 µM), for the others: at the top dose activity change, negative = inhibition, hits mostly inhibitors; hit rate 0.46% among 330,000; Vaccinia virus Venus reporter expression, fluorescence; calls by dose curve; tested in A549 cells; also: potency is read from the fitted curve at half-maximal effect; nearly all actives have a fitted effect of over 30% in size
# An asterisk follows results filed as active; i = inactive; ? = inconclusive; . = not tested or not shown; ! = not confirmed by another sample; [ ] = dose if it differs, or a comment. Most compounds without a hit are left out; they make up all but 6.5% or so of the library. % is scaled to controls: 0 for no effect and ±100 for the full control effect.
SMILES,HCMV antiviral,LASV entry inh,FMDV antiviral,Marburg entry inh,Vaccinia mCherry,VACV Venus inh
O=C(N/N=C/c1cccc(F)c1)c1csc2c1CCCC2,40.1,?,6.0%,?,.,-19.1%
CCC(CC)N1CCN(C(=O)c2cc(OC)c(OC)c(OC)c2)CC1,11.4,.,-18.9%,.,.,.
N#CC1=C(c2ccccc2)/C(=C/c2ccccc2)OC1=O,-106.1*,-25.3%,6.31µM*,?,i,-1.4%
COc1ccc([C@H]2/C(=C(\O)c3ccc(OC(C)C)cc3)C(=O)C(=O)N2CCCN2CCOCC2)cc1,.,.,.,-12.9%,.,.
COc1ccc(Br)cc1C(C[N+](=O)[O-])c1c(N)n(C)c(=O)n(C)c1=O (stereo unspecified),-100.1*,.,?,.,.,.
Cc1ccccc1CS(=O)(=O)c1ncc(Cl)c(C(=O)Nc2ccc(F)cc2)n1,-98.1*,.,?,.,.,.
Cc1ccc(/C=C/C(O)=C2/C(=O)N(C)C3(C)CC2c2ccccc2O3)cc1 (stereo unspecified),-97.5*,-11.9%,14.1µM*,?,?,?
COc1ccc2c(c1)c[n+](C)c1c3cc(OC)c(OC)cc3ccc21,-96.3*,.,-20.2%,.,-15.8%,-19.2%
CCc1nn2c(=O)cc(COC(=O)c3ccc(NC(=O)COc4ccccc4C)cc3)nc2s1,-15.7,7.0%[46.1 µM],5.5%,.,-7.5%,-0.1%
COc1ccccc1NC(=O)C(=O)N/N=C/c1ccc([N+](=O)[O-])s1,-26.7,.,-19.1%,.,.,.
C=C(c1ccc(O)cc1)c1ccc(O)cc1,-15.3,1µM*,?,5.7%,.,-28.8%
CSc1ccn(CC2CCC(Cl)CC2)c(=O)n1 (stereo unspecified),.,.,.,14.2%,.,.
COc1ccc(C2=C(C(C)=O)Sc3nnc(-c4ccc(C)cc4)n3N2C(C)=O)cc1OC,-98.7*,?,-28.6%,.,?,?
O=C1NC(=O)N(Cc2ccco2)C(=O)/C1=C/C=C/c1ccco1,?,?,?,?,-6.5%,71.1%
CC(=O)Nc1ccc(-n2cc(-c3ccccc3)[nH]c2=S)cc1,31.6,.,9.8%,.,i,-0.3%
CC1=Nc2cc(Cl)ccc2Oc2ccccc21,-21.7,-6.4%,-2.7%,1.8%[46.1 µM],-0.5%,-1.5%
CCSc1nc(N)c(C#N)c(-c2ccccc2Cl)c1C#N,-63.5*,-12.5%,-25.0%,-0.7%,.,.
O=C(/C=C/c1ccco1)NC(=S)Nc1cc(-c2nc3ccccc3s2)ccc1Cl,280.4,-23.2%,6.3%,?,i,-28.8%
CCOc1cc(C2c3c(-c4cc(C)ccc4O)n[nH]c3C(=O)N2CCCOC(C)C)ccc1O (stereo unspecified),-68.4*,?,-6.5%,?,-5.3%[7.34 µM],-6.6%[7.34 µM]
Cc1ccc(Cl)cc1NC(=O)c1ccc(CSc2nnnn2C)cc1,-60.7*,1.4%,-2.8%,-0.9%,.,-7.4%
COc1ccc(C(=O)Nc2nnc(-c3cccs3)s2)cc1,19.9,?,21.8%,3.16µM*,-29.0%,-17.8%
O=C(CCCCO)CCCCCCCC[C@H]1N[C@H](CO)[C@H](O)[C@@H]1O[C@@H]1O[C@H](CO)[C@@H](O)[C@H](O)[C@H]1O,8.5,13.0%,-11.9%,-0.5%,-12.7%,-4.6%
COc1cc(/C=C2\C(=O)ON=C2c2ccccc2)cc(Cl)c1O,20.4,1.7%,7.08µM*,-4.4%[46.1 µM],14.3%,39.7%
O=C(COc1ccc(Br)cc1)N(Cc1cccs1)C1CCS(=O)(=O)C1 (stereo unspecified),2.1,.,5.6%,.,-3.1%[7.34 µM],-3.5%[7.34 µM]
O=C(Nc1ccccc1N1CCCC1)c1ccc([N+](=O)[O-])o1,-70.7*,.,0.0%,.,.,.
SMILES,HCMV antiviral,LASV entry inh,FMDV antiviral,Marburg entry inh,Vaccinia mCherry,VACV Venus inh
Cc1ccc(-c2c(C(=O)N(C)Cc3ccccc3)oc(=O)c3ccccc23)cc1,-65.2*!,-15.8%[46.1 µM],-1.5%,?,-12.7%,-13.6%
O=C(NC1CCN(Cc2ccc(Cl)cc2Cl)CC1)c1ccccc1,-80.8*,?,?,?,i,-15.5%
C/C(=N\NC(=S)NCc1ccccc1)c1ccc(Br)cc1,378.1,?,-0.8%,24.2%[46.1 µM],-18.1%,-12.0%
C[C@H]1CN(S(=O)C(C)(C)C)[C@@H](CCO)/C1=C\CCO (stereo partly specified),2.8,.,-1.0%,.,-14.1%,-6.8%
Cc1cc(C)c(S(=O)(=O)Nc2ccc(C(N)=O)cc2)c(C)c1,-84.4*,-14.0%,9.8%,9.1%[46.1 µM],-14.1%,-11.3%
CNC(=O)N1c2ccccc2CCc2ccccc21,-11.2,.,-15.2%,.,.,.
CC1(C)NC(=O)N(Cc2cc(=O)n3ccsc3n2)C1=O,-2.0,-13.8%,-5.2%,13.6%,-0.1%,-1.8%
Cc1cc(N(C)C)cc(C)c1/C=C/c1ccnc2ccccc12,.,.,.,.,-17.0%,-22.6%
CCOc1ccc(C(=O)Nc2ccc(N3CCN(C)CC3)cc2)cc1Br,39.8,6.0%,-7.0%,11.2µM*,.,?
COC(=O)C(C(C)=O)[C@@H](NC(=O)OC(C)(C)C)c1ccccc1 (stereo partly specified),.,.,.,-7.0%[14.2 µM],.,.
O=C1c2ccc(-c3nc4ccccc4o3)cc2C(=O)N1Cc1ccccc1,-105.1*,-1.0%,4.3%,12.4%,-7.2%,-9.0%
COc1ccccc1NS(=O)(=O)c1cccc(NC(=O)c2sc3ccccc3c2Cl)c1,-67.7*,?,14.1%,?,-18.4%,-7.5%
COc1cccc(/C=C/C(=O)OCC(=O)c2ccc(S(=O)(=O)N3CCCCC3)cc2)c1OC,-23.6,.,-18.7%,.,.,.
Cc1ccc(S(=O)(=O)N2CCN(c3nc(-n4cccn4)nc4ccccc34)CC2)cc1,.,.,.,.,-8.8%,-7.9%
COc1cccc(C(O)c2nc(/C=C/c3ccc(C(F)(F)F)cc3)cs2)c1 (stereo unspecified),-62.2*,.,-20.9%,.,0.8%,-1.9%
CC(C)(C)OC(=O)N1CCN(c2ccc(CNC(=O)c3ccc(Cl)cc3)cc2)CC1,-95.2*,?,25.1µM*,?,.,.
COc1ccc(CNc2nc3ccccc3n2CCN2CCOCC2)cc1,27.8,14.0%,-8.1%,-12.6%,-13.4%,?
